# Bioassay records: PubChem BioAssay, National Center for Advancing Translational Sciences (NCATS)
# HepG2 tox: HepG2 cytotoxicity, counter-screen for TGF-b inhibitors. HepG2 CAGA-GFP viability, ATP luminescence, 18 h. Potency, µM (top dose mostly 46.1 µM), most hits filed as cytotoxic. 410,000 compounds, 0.76% hits
#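 CellTiter-Glo luminescence gave cytotoxicity after 18 hours at 37 degrees C. The cells were HepG2 CAGA-GFP in 1% FBS DMEM, stimulated with 500 pg/mL TGF-beta after compound addition. %Activity was normalised to no-cell wells (complete cell-killing) and DMSO (no toxicity), and curves were fitted and classified.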
# ATXN viability: viability counter-screen for ATXN expression inhibitors. S2 cells (HEK-293 line with an ATXN2-luciferase reporter) viability, CellTiter-Fluor protease fluorescence, 24 h. Potency, µM (doses to about 56.7 µM), most hits filed as cytotoxic. 400,000 compounds, 0.49% hits. AID 651635; further: nearly all actives have a fitted effect of over 40% in size
# ATXN2 expr inh: ATXN2 expression inhibition; HEK-293 ATXN2-luciferase reporter, luminescence, 24 h; Potency, µM (top dose mostly 57 µM), usual class: inhibitors; 360,000 compounds, 0.72% hits; AID 1745845; further: nearly all actives have a fitted effect of over 55% in size
#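 qHTS (up to 57 uM final) was run with 24 h compound exposure of reporter cells at 37 °C. Each well was multiplexed: SteadyGlo luminescence measured ATXN2-luciferase expression after a fluorogenic Gly-Phe-AFC viability readout (25 uM final).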
# HT1080 IDH1KD tx: toxicity to HT-1080 IDH1 knockdown cells (counter line) | Potency, µM (titrated, usually from 46.1 µM), most hits filed as cytotoxic | HT-1080 IDH1 knockdown viability, ATP luminescence, 48 h | AID 686971 | 360,000 compounds, 2% hits
#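 HT-1080-IDH1KD cells (IDH1 knocked down), 750/well in RPMI with 5% FBS, treated with compound 48 h at 37 degrees C. Viability by CellTiter-Glo luminescence, normalised to DMSO and no-cell wells; concentration-response curves classed.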
# HT1080-NT tox: kills 2HG-producing HT-1080-NT fibrosarcoma cells; 360,000 compounds, 1.6% hits; Potency, µM (doses to about 46.1 µM), hits mostly cytotoxic; HT-1080-NT fibrosarcoma viability, CellTiter-Glo ATP luminescence, 48 h;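 further: NT is the 2HG producing partner of a matched IDH1 knockdown line; nearly all actives have a fitted effect of over 55% in size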
#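 HT-1080-NT; 750 cells/well; 5% FBS RPMI; 48 h compound, 37 degrees C; CellTiter-Glo luminescence; curve fitting and curve-class assignment.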
# TGFb inhibitor: TGF-b pathway inhibition; HepG2 CAGA-GFP TGF-b/SMAD3 reporter, GFP fluorescence, 18 h; TGF-beta stimulated, 500 pg/mL final; 410,000 compounds, 1.2% hits; Potency, µM (titrated, usually from 46.1 µM), most hits filed as inhibitors; further: nearly all actives have a fitted effect of over 65% in size
#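 TGF-beta reporter screen: HEPG2 CAGA-GFP, 1% FBS, 500 pg/mL TGF-beta final, 18 h; per-cell GFP summed per well; curves fitted and categorized by class.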
# A number is an active result; 0 = inactive; ? = inconclusive; - = not tested or not shown; [ ] = remark or other dose. This is a sample that favours compounds with a hit; in the whole collection about 3.8% have one here. The call rests on the fitted dose curve; in most records, active means well fitted curve in the direction sought with a large enough effect; inconclusive means small, poorly fitted or top-dose-only effect, or another doubt; inactive means no such curve, though single readings can be large; an effect the other way counts as inactive or inconclusive.
SMILES,HepG2 tox,ATXN viability,ATXN2 expr inh,HT1080 IDH1KD tx,HT1080-NT tox,TGFb inhibitor
Cc1nc(C2CCCCC2)c(-c2ccc(S(N)(=O)=O)c(F)c2)o1,-,0,0,-,-,-
CCOC(=O)c1c(CSC(=N)N)n(-c2ccc(C)cc2)c2cc(Br)c(OC(C)=O)cc12,11µM,25µM,?,0,0,22µM
O=C(Nc1ccccc1N1CCCC1)c1ccc([N+](=O)[O-])o1,0,?,?,?,?,25µM
COc1cccc(Cn2cnc(-c3ccccc3OC)c2-c2cccs2)c1,-,0,0,0,?,-
CC(=O)Nc1c(C)nn(-c2ccccc2)c1N1CCC(C(=O)Nc2ccc(C)cc2Cl)CC1,0,-,-,-,-,0
Fc1ccccc1CNc1ccc(Cl)cc1,0,0,0,0,0,0
CC1CC(C)(C)Nc2ccc(OC(=O)c3ccco3)cc21 (stereo not drawn),0,0,?,23µM,18µM,?
O=c1cc(C(Cl)(Cl)Cl)oc2c1ccc1ccccc12,0,-,?,11.6µM,16.4µM,0
Cc1cc(O)c(C(C)C)cc1NC(=O)Nc1ccc([N+](=O)[O-])cc1,0,0,0,?,0,0
CCn1c(SC)nc2c([nH]c3ccccc32)c1=O,0,-,-,-,-,0
CCOC(=O)c1nnn(-c2ccc([N+](=O)[O-])cc2[N+](=O)[O-])c1C,16µM,0,0,?,?,10µM
COc1ccc(NC2=NCC(Cc3ccc(Br)cc3)S2)cc1 (stereo not drawn),0,?,?,21µM,?,?
CC(C)=C[C@H]1C[C@H](C)[C@H]2CC[C@H](C)c3c(O[C@@H]4OC[C@@H](O)[C@H](O)C4O)c(O)c(C)c1c32 (stereo partly drawn),22µM,?,?,?,?,?
CC(CCCN(C)C)C(Cc1ccccc1)c1ccccc1 (stereo not drawn),0,0,0,16µM,?,0
Cc1ccc(C(C)C)c(OCc2ccc(C(=O)N/N=C/c3cccc(O)c3O)cc2)c1,0,0,3µM,?,9.2µM,?
CC(C)c1ccc(S(=O)(=O)c2cc3cc(Br)ccc3oc2=O)cc1,0,0,20µM,13µM,13µM,0
Nc1[nH]n(-c2ccccc2)c(=O)c1N=Nc1ccc2c(c1)OCO2,0,?,-,?,0,0
COc1cc(-c2csc(N3CCOCC3)n2)cc(OC)c1OC,0,0,0,0,0,0
O=c1c2cc(NC(=S)NC3CCN(Cc4ccccc4)CC3)ccc2nc2n1CCCCC2,0,0,0,18µM,?,?
C#CCOCCOCCOCCNc1nc(N2CCN(C(=O)CCCCCCCCCCNC(=O)[C@H](CCCCN)n3cc(CCCC(=O)O)nn3)CC2)nc(N2CCN(C(=O)CCCCCCCCCCNC(=O)[C@H](CCCCN)n3cc(CCCC(=O)O)nn3)CC2)n1,0,0,0,0,0,0
C[C@]12CC[C@@H]3c4ccc(O)cc4CC[C@H]3[C@@H]1CC[C@@H]2O,0,0,0,?,?,0
CC(=O)OCC(=O)Nc1ccc(Br)c(C)c1,0,0,0,0,0,16µM
CCCS(=O)(=O)c1ncc(Cl)c(C(=O)N2CCN(c3ccc(OC)cc3)CC2)n1,4.5µM,-,-,-,-,4µM
CCCCCCCCCCC[N+](C)(C)CC/C=C1/c2ccccc2Sc2ccc(Cl)cc21,20µM,11µM,-,?,?,?
CC(C)c1csc(CN2CCN(Cc3ccc(F)cc3)C(CCO)C2)n1 (stereo not drawn),0,0,0,0,0,3.55µM
SMILES,HepG2 tox,ATXN viability,ATXN2 expr inh,HT1080 IDH1KD tx,HT1080-NT tox,TGFb inhibitor
Cn1nnnc1Sc1ncnc2scc(-c3cccc4c3sc3ccccc34)c12,0,?,16µM,-,-,10µM
Cc1ccc(CN2CCOc3ccc(CN4CCC(O)(c5cccnc5)CC4)cc3C2)cc1C,-,0,-,-,-,-
CSc1nn(Cc2ccc(F)cc2)c(N)c1S(=O)(=O)c1ccc(Cl)cc1,14.1µM,?,?,-,-,10µM
C=CCNc1nc(NC2CCN(C)CC2)c2cc(OC)c(OC)cc2n1,0,-,-,-,-,?
COc1ccc(/C=c2/sc3n(c2=O)C(c2ccccc2OC)C2=C(N=3)c3ccccc3CC2)cc1O (stereo not drawn),0,0,0,26µM,?,?
O=C1Nc2ccccc2N(C(=O)c2c(F)cccc2F)C1c1nc2ccccc2[nH]1 (stereo not drawn),-,0,0,?,0,-
CCCCN(CCCC)S(=O)(=O)c1ccc(C(=O)Nc2nnc(COC)o2)cc1,0,?,0,12µM,?,?
CC(=O)c1cccc(NC(=O)C2Cc3c(-c4cccc(C(C)=O)c4)ccnc3O2)c1 (stereo not drawn),0,0,?,0,0,0
COC(=O)CSCc1nc(-c2ccc(C(=O)OC)cc2)oc1C,0,0,4.5µM,-,-,0
CCc1ccc(C2=C(C)C(N3CCC(C(=O)NCc4ccc(C)o4)CC3)=NS2(=O)=O)cc1,0,?,0,-,-,0
CCCCn1c(=O)c2oc3ccccc3c2n(Cc2ccc(C)cc2)c1=O,0,-,-,-,-,0
Cc1nc2c(OCc3ccc(OC(F)F)cc3)cccn2c1N(C)C(=O)CCC1CCCC1,0,-,?,?,?,?
Cc1ccc2nc(/C(C#N)=C/c3ccc(-c4cccc(Cl)c4)o3)[nH]c2c1,8.9µM,0,?,-,-,0
CC1=CC2C(C(O)CC3(C)C2CC(C)C32OCOC23COCO3)C2(C)C/C(=C\O)C(=O)C=C12 (stereo not drawn),11.2µM,-,?,7.31µM,18.4µM,5.62µM
CC(=O)c1cccc(NC(=O)Cn2nc(C(F)(F)F)c3c2CCC3)c1,0,0,0,-,-,0
O=C(NCC1CC1)c1ccc(Oc2cc(Cl)cc(Cl)c2)o1,0,0,-,0,0,0
COc1ccc(CC(N)c2csc(NC(=O)c3cccs3)n2)cc1 (stereo not drawn),0,0,0,0,0,14µM
O=C(/C(=C/O)N=Nc1ccccc1Cl)c1ccccc1,0,?,?,15µM,13µM,?
COc1cc(/C=N\NC(=O)c2ccccc2F)ccc1Oc1ccc([N+](=O)[O-])cn1,0,?,?,7.31µM,20.6µM,0
CC1(C(=O)NCc2ccc(Cl)cc2)CCN1C(=O)Cc1ccc(Cl)cc1Cl (stereo not drawn),0,?,0,0,0,0
O=C(Oc1ccc(Cl)c2cccnc12)N1CCCCC1,0,?,0,0,0,0
C=CCc1c(C)nc(-c2ccccc2)nc1Nc1ccccc1O,0,0,0,16.4µM,?,?
Cc1ccc(N2CCN(C(=O)Nc3cn(CC(C)C)c(=O)c4ccccc34)CC2)c(C)c1,0,0,0,-,-,0
Cc1nnc(N2C(=O)c3oc4ccccc4c(=O)c3C2c2ccc(Cl)cc2)s1 (stereo not drawn),0,0,0,-,-,0
O=C(NNC(=O)c1ccccc1OCc1ccc(F)cc1)c1ccccc1O,0,?,15.8µM,?,0,?
